According to PubChem BioAssay (Tox21):
Records with an inconclusive call do not appear. A call without a number means that no potency is given here. Calls of active or inactive are those of the source. Unless noted, the call rests on the fitted dose curve; in most records, active means well fitted curve in the direction sought with a large enough effect in the repeat runs; inconclusive means weak or mixed curves; inactive means no such curve, though single readings can be large; an effect the other way counts as inactive or inconclusive.

Experiments:
[1] = molecular target: Retinoic acid receptor RXR-alpha (Homo sapiens) (UniProt P19793); assay: qHTS assay to identify small molecule agonists of the RXR signaling pathway (AID 1159527; calls by dose curve; further: nearly all actives have a fitted effect of over 35% in size)
In short: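 16 hr incubation of compound-treated RXR-alpha-UAS-bla HEK 293T cells (2% charcoal-stripped FBS, 37 C) preceded a 2 hr room-temperature LiveBLAzer FRET substrate step and blue/green fluorescence measurement.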

[2] = qHTS assay to identify small molecule agonists of the RXR signaling pathway - cell viability counter screen (AID 1159529); further: nearly all actives have a fitted effect of over 50% in size; further: potency means the concentration at half of the fitted maximal effect
In short: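 In this parallel viability measure, GeneBLAzer RXR-alpha HEK 293T cells (2% charcoal-stripped FBS) were given a 5 hr preincubation, treated with compounds 16 hr at 37 C, and read by CellTiter-Glo luminescence.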

[3] = qHTS assay to identify small molecule antagonists of the retinoid acid receptor (RAR) signaling pathway - cell viability counter screen (AID 1159551); further: nearly all actives have a fitted effect of over 35% in size
In short: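 Cytotoxicity counter screen in C3RL4 cells: 6 h compound exposure with 1 uM retinol (final), viability from cellular ATP by luminescence.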

[4] = qHTS assay to identify small molecule antagonists of the retinoic acid receptor (RAR) signaling pathway (AID 1159552; further: nearly all actives have a fitted effect of over 50% in size; further: potency means the concentration at half of the fitted maximal effect)
In short: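 C3RL4 RARE-luc cells, overnight plating; retinol 1 uM final added right after compound; 6 hr 37 C; luciferase read at 30 min RT.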

[5] = qHTS assay to identify small molecule agonists of the retinoic acid receptor (RAR) signaling pathway (AID 1159553); details: C3RL4 RARE luciferase reporter, agonist, 6 h; activation: at 73.3 µM (top of the series); further: potency means the concentration at half of the fitted maximal effect
In short: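 Agonist activity was scored in C3RL4 cells bearing a retinoic acid response element luciferase construct. Cells were treated with compounds for 6 hr at 37 C, and luciferase signal was measured as luminescence.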

Chain of Retinoic acid receptor RXR-alpha (Homo sapiens) (P19793 whole entry, looked up): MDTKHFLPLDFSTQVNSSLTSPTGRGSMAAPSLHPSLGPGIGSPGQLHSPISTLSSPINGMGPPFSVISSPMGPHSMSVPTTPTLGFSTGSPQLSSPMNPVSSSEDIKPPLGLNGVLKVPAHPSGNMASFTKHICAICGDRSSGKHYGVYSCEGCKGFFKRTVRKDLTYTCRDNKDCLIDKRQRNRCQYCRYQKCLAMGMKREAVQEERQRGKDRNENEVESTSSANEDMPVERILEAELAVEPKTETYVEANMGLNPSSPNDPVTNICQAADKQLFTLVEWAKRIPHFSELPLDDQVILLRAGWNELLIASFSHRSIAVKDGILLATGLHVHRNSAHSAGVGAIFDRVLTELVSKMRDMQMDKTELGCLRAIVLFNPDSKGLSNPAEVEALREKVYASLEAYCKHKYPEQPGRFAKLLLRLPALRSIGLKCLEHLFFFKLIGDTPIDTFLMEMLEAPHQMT

Row | SMILES | Potency [1] | Potency [2] | Potency [3] | Potency [4] | Potency [5]
1 | FC(F)(F)c1ccccc1Cl | inactive | inactive | inactive | inactive | inactive
2 | CCOC(=O)/C=C/C(=O)OCC | inactive | inactive | – | inactive | inactive
3 | Cc1c(C)c2c(c(C)c1OC(=O)CCC(=O)OCCO)CC[C@@](C)(CCC[C@H](C)CCC[C@H](C)CCCC(C)C)O2 | – | inactive | – | – | –
4 | C[C@@H]1CC(=O)NN=C1c1ccc(NN=C(C#N)C#N)cc1 | – | inactive | inactive | inactive | –
5 | CC(=O)NC1(c2cccc(F)c2)CCN(CC[C@@]2(c3ccc(Cl)c(Cl)c3)CN(c3ccccc3)C(=O)CO2)CC1 | – | 19.6 µM (active) | inactive | 43.4 µM (active) | inactive
6 | CC1=Nc2ccc3ccccc3c2C1(C)C | – | inactive | inactive | inactive | –
7 | O=C1C(=O)c2ccccc2C(O)=C1C1CCC(c2ccc(Cl)cc2)CC1 (stereo unspecified) | – | inactive | inactive | – | –
8 | CCCCCC#CC(=O)OC | – | inactive | inactive | – | –
9 | CC(C)c1nc(CN(C)C(=O)N[C@H](C(=O)N[C@@H](Cc2ccccc2)C[C@H](O)[C@H](Cc2ccccc2)NC(=O)OCc2cncs2)C(C)C)cs1 | – | 9.52 µM (active) | inactive | inactive | inactive
10 | CC[C@]1(O)C[C@H]2CN(CCc3c([nH]c4ccccc34)[C@@](C(=O)OC)(c3cc4c(cc3OC)N(C=O)[C@H]3[C@@](O)(C(=O)OC)[C@H](OC(C)=O)[C@]5(CC)C=CCN6CC[C@]43[C@@H]65)C2)C1 | – | inactive | inactive | 0.168 µM (active) | –
11 | C=C(C)C(=O)OCCOCCOC(=O)C(=C)C | – | inactive | – | – | –
12 | C=Cc1ccc(S(=O)(=O)O)cc1 | – | inactive | inactive | inactive | inactive
13 | CCOC(=O)[C@H](CCc1ccccc1)N[C@@H](C)C(=O)N(CC(=O)O)C1Cc2ccccc2C1 | – | 5.35 µM (active) | – | – | –
14 | Cc1ccc2c(Br)cc(Br)c(O)c2n1 | – | 26.8 µM (active) | inactive | inactive | inactive
15 | C=C(C)C(=O)OCCCCCCCCCCCCC | inactive | – | – | inactive | inactive
16 | CCOc1ccc(Cc2nccc3cc(OCC)c(OCC)cc23)cc1OCC | – | inactive | inactive | inactive | inactive
17 | C[C@]1(Cn2ccnn2)[C@H](C(=O)O)N2C(=O)C[C@H]2S1(=O)=O | – | inactive | inactive | – | –
18 | O=C1NCCN1CCO | – | inactive | inactive | inactive | inactive
19 | N#CCCN(CCO)CCO | – | inactive | inactive | – | –
20 | CC(C)Nc1cccnc1N1CCN(C(=O)c2cc3cc(NS(C)(=O)=O)ccc3[nH]2)CC1 | – | inactive | inactive | inactive | inactive
21 | Cc1cc(O)ccc1O | – | 22.1 µM (active) | – | – | –
22 | c1ccc(C[n+]2cccc3ccccc32)cc1 | – | inactive | inactive | inactive | inactive

Row | SMILES | Potency [1] | Potency [2] | Potency [3] | Potency [4] | Potency [5]
23 | O=C(OCC(O)CO)c1ccccc1Nc1ccnc2cc(Cl)ccc12 (stereo unspecified) | – | inactive | inactive | inactive | –
24 | CCC(C)(C)OC | – | 48.8 µM (active) | inactive | inactive | inactive
25 | Oc1cccc(Nc2ccccc2)c1 | – | inactive | inactive | inactive | –
26 | CC(=O)N/N=C/c1ccc([N+](=O)[O-])o1 | – | inactive | inactive | 29.8 µM (active) | –
27 | CCOC(=O)c1ccc(OCCN2C[C@H](O)[C@@H](O)[C@H](O)[C@H]2CO)cc1 | – | inactive | inactive | – | –
28 | O=C1NC(=O)c2cc([N+](=O)[O-])ccc21 | – | inactive | inactive | inactive | inactive
29 | CCCCCCCC/C=C\CCCCCCCCO | – | inactive | inactive | inactive | inactive
30 | COc1cc(Nc2c(C#N)cnc3cc(OCCCN4CCN(C)CC4)c(OC)cc23)c(Cl)cc1Cl | – | 8.49 µM (active) | inactive | – | –
31 | c1ccc2sc(SN(C3CCCCC3)C3CCCCC3)nc2c1 | – | inactive | inactive | – | –
32 | CC(CO)CO | – | inactive | inactive | inactive | inactive
33 | C=C(C)CCCC(C)CCO (stereo unspecified) | inactive | – | – | inactive | inactive
34 | CC1(C)[C@@H](OC(=O)CCC(=O)O)CC[C@]2(C)[C@H]3C(=O)C=C4[C@@H]5C[C@@](C)(C(=O)O)CC[C@]5(C)CC[C@@]4(C)[C@]3(C)CC[C@@H]12 | – | inactive | inactive | inactive | inactive
35 | Cc1ccco1 | – | inactive | inactive | – | –
36 | O=C(O)c1cccc(-c2noc(-c3ccccc3F)n2)c1 | – | inactive | inactive | 0.422 µM (active) | 0.003 µM (active)
37 | O=C=Nc1ccc(Cl)c(Cl)c1 | inactive | – | – | inactive | inactive
38 | N#CCc1ccc(Cl)cc1Cl | – | inactive | inactive | inactive | inactive
39 | COC(=O)CCS | – | inactive | inactive | – | –
40 | CCCCCCCC/C=C\CCCCCCCCCCCC(=O)O | inactive | – | – | inactive | inactive
41 | CCOC(=O)c1ccc(C#Cc2ccc3c(c2)C(C)(C)CCS3)nc1 | – | inactive | inactive | – | –
42 | CCC(OCCCOC)OC(C)=O (stereo unspecified) | – | inactive | inactive | inactive | inactive
43 | CN(C)CCN1C(=O)c2ccccc2N(C)c2ccccc21 | – | inactive | inactive | inactive | inactive
